In PubChem BioAssay AID1159580 (chemical genetic matrix, 2015):
Hit rate of the full screen: of about 5,500 compounds, about 2,000 (36%) were called active. About 18% were inconclusive and are not listed. No stated cut-off is given here; in the data, active means normalized growth mostly below about 0.91 (no sharp cut-off); inconclusive means no clear call, values can overlap the other calls; inactive means mostly above about 0.92. The list shows a part of the results.

Experiment: chemical genetic growth profiling, strain panel (AID 1159580);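 further: tested at 20 µM; growth read once vehicle control cultures reached saturation at 30 °C; 1 = growth at the plate median or of vehicle wells; lower values mean less growth of the strain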
Details: S. cerevisiae deletion strains, growth OD

Measured: normalized growth

CCN[C@@H]1C[C@H](N)[C@@H](O[C@H]2OC(CN)=CC[C@H]2N)[C@H](O)[C@H]1OC1OC[C@](C)(O)[C@H](NC)[C@H]1O (stereo not given in full)
inactive: locus YAL021C, strain ccr4, active compounds read low 0.983 | locus YAL026C, strain drs2, active compounds read low 0.995 | locus YAL030W, strain snc1, active compounds read low 1.01 | locus YBL061C, strain skt5, active compounds read low 1 | locus YBR009C, strain hhf1, active compounds read low 1.02 | locus YBR023C, strain chs3, active compounds read low 1 | locus YBR171W, strain sec66, active compounds read low 0.996 | locus YBR231C, strain swc5, active compounds read low 1.01 | locus YBR279W, strain paf1, active compounds read low 1.01 | locus YCL011C, strain gbp2, active compounds read low 0.977 | locus YCL016C, strain dcc1, active compounds read low 1 | locus YCL061C, strain MRC1, active compounds read low 0.989 | locus YCL069W, strain vba3, active compounds read low 0.994 | locus YCR088W, strain abp1, active compounds read low 0.983 | locus YDL005C, strain med2, active compounds read low 1 | locus YDL040C, strain nat1, active compounds read low 1.01 | locus YDR001C, strain nth1, active compounds read low 0.985 | locus YDR069C, strain doa4, active compounds read low 1.01 | locus YDR137W, strain rgp1, active compounds read low 0.96 | locus YDR159W, strain sac3, active compounds read low 1.01 | locus YDR195W, strain ref2 0.993 | locus YDR297W, strain sur2, active compounds read low 0.998 | locus YDR334W, strain swr1, active compounds read low 0.979 | locus YDR335W, strain msn5, active compounds read low 0.986 | locus YDR392W, strain spt3, active compounds read low 0.998 | locus YEL003W, strain gim4, active compounds read low 0.989 | locus YEL037C, strain rad23, active compounds read low 0.948 | locus YEL061C, strain CIN8 (second series), active compounds read low 0.981 | locus YER015W, strain faa2, active compounds read low 1.02 | locus YER016W, strain bim1, active compounds read low 0.997 | locus YER111C, strain swi4, active compounds read low 0.994 | locus YER155C, strain BEM2 (second series), active compounds read low 1.01 | locus YFR010W, strain ubp6, active compounds read low 0.975 | locus YGL167C, strain pmr1, active compounds read low 0.998 | locus YGL173C, strain kem1, active compounds read low 1 | locus YGL227W, strain vid30, active compounds read low 0.995 | locus YGL240W, strain doc1, active compounds read low 1.01 | locus YGL253W, strain hxk2, active compounds read low 0.995 | locus YHR013C, strain ard1, active compounds read low 1.02 | locus YHR027C, strain rpn1, active compounds read low 0.999 | locus YHR030C, strain SLT2, active compounds read low 0.97 | locus YHR079C, strain IRE1, active compounds read low 1.02 | locus YHR142W, strain chs7, active compounds read low 0.946 | locus YJL092W, strain hpr5, active compounds read low 0.984 | locus YJL095W, strain BCK1 (second series), active compounds read low 1.01 | locus YJL095W, strain BCK1, active compounds read low 0.972 | locus YJL115W, strain asf1, active compounds read low 0.998 | locus YJL129C, strain trk1, active compounds read low 0.989 | locus YJL154C, strain vps35, active compounds read low 0.996 | locus YJL164C, strain tpk1, active compounds read low 0.996 | locus YJL166W, strain qcr8, active compounds read low 1.01 | locus YJL187C, strain SWE1, active compounds read low 1 | locus YJR066W, strain TOR1, active compounds read low 0.947 | locus YKL160W, strain elf1, active compounds read low 0.986 | locus YKR026C, strain gcn3, active compounds read low 0.978 | locus YKR091W, strain srl3, active compounds read low 0.995 | locus YLL001W, strain dnm1, active compounds read low 0.981 | locus YLL026W, active compounds read low 1.01 | locus YLL041C, strain sdh2, active compounds read low 0.988 | locus YLR027C, strain aat2, active compounds read low 1.01 | locus YLR113W, strain HOG1, active compounds read low 0.953 | locus YLR221C, strain rsa3, active compounds read low 0.987 | locus YLR258W, strain gsy2, active compounds read low 1 | locus YLR262C, strain YPT6 (second series), active compounds read low 1 | locus YLR320W, strain mms22, active compounds read low 1.01 | locus YLR342W, strain FKS1, active compounds read low 0.997 | locus YLR357W, strain rsc2, active compounds read low 0.986 | locus YLR370C, strain arc18, active compounds read low 0.994 | locus YLR384C, strain iki3, active compounds read low 1 | locus YML120C, strain ndi1, active compounds read low 0.983 | locus YMR058W, strain fet3, active compounds read low 0.986 | locus YMR125W, strain sto1, active compounds read low 1 | locus YMR129W, active compounds read low 0.994 | locus YMR205C, strain PFK2, active compounds read low 1.03 | locus YMR231W, strain pep5, active compounds read low 1 | locus YNL071W, strain lat1, active compounds read low 1 | locus YNL183C, strain NPR1, active compounds read low 0.935 | locus YNL209W, strain ssb2, active compounds read low 1 | locus YNL248C, strain rpa49, active compounds read low 0.949 | locus YNL322C, strain KRE1 (second series), active compounds read low 0.995 | locus YNR049C, strain mso1, active compounds read low 0.995 | locus YOR001W, strain rrp6, active compounds read low 0.982 | locus YOR070C, strain gyp1, active compounds read low 0.996 | locus YOR080W, strain dia2, active compounds read low 0.998 | locus YOR083W, strain WHI5, active compounds read low 0.995 | locus YOR106W, strain vam3, active compounds read low 0.985 | locus YOR231W, strain MKK1, active compounds read low 0.986 | locus YOR265W, strain rbl2, active compounds read low 1 | locus YOR270C, strain vph1, active compounds read low 0.939 | locus YOR290C, strain snf2, active compounds read low 0.987 | locus YPL051W, strain arl3, active compounds read low 1 | locus YPL078C, strain atp4, active compounds read low 0.972 | locus YPL106C, strain sse1, active compounds read low 1 | locus YPL240C, strain hsp82, active compounds read low 0.986 | locus YPL256C, strain CLN2, active compounds read low 0.963
